From PubChem
Compounds with a hit are over-represented: about 10% of the library has one in this group of screens.
G9a inh = inhibitors of human histone lysine methyltransferase G9a | G9a H3K9 monomethylation, AlphaScreen, 2 h | Potency, µM (doses to about 102 µM), most hits filed as inhibitors | 350,000 tested, 8.8% active | AID 504332; further: nearly all actives have a fitted effect of over 75% in size
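AlphaScreen detection with an anti-monomethyl H3K9 antibody quantified product after a 2 h room-temperature reaction containing 500 nM biotinylated H3K9 peptide, 20 µM SAM and 20 nM enzyme, which had been preincubated 15 min with compound.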
BAZ2B inh = inhibitors of human BAZ2B bromodomain | 360,000 tested, 4.4% active | Potency, µM (highest dose often 114 µM), actives largely listed as inhibitors | AlphaScreen BAZ2B-H3K14Ac peptide displacement; further: nearly all actives have a fitted effect of over 60% in size
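BAZ2B (50 nM) with biotin-H3(5-23)K14Ac peptide (50 nM) in PBS pH 7.4, 0.01% Tween-20, preformed 30 min, then compound 30 min at room temperature; top concentration 110uM. AlphaScreen streptavidin donor/nickel chelate acceptor beads (10 ug/mL final), 20 min dark, signal read.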
JMJD2A Tudor inh = inhibitors of human JMJD2A Tudor domain. AID 504339. 390,000 tested, 4.4% active. AlphaScreen JMJD2A-Tudor / H3K4me3 peptide binding. Potency, µM (top dose mostly 114 µM), most hits filed as inhibitors. O75164; further: nearly all actives have a fitted effect of over 50% in size
Target sequence (O75164 whole entry, looked up, the tested form may be a part): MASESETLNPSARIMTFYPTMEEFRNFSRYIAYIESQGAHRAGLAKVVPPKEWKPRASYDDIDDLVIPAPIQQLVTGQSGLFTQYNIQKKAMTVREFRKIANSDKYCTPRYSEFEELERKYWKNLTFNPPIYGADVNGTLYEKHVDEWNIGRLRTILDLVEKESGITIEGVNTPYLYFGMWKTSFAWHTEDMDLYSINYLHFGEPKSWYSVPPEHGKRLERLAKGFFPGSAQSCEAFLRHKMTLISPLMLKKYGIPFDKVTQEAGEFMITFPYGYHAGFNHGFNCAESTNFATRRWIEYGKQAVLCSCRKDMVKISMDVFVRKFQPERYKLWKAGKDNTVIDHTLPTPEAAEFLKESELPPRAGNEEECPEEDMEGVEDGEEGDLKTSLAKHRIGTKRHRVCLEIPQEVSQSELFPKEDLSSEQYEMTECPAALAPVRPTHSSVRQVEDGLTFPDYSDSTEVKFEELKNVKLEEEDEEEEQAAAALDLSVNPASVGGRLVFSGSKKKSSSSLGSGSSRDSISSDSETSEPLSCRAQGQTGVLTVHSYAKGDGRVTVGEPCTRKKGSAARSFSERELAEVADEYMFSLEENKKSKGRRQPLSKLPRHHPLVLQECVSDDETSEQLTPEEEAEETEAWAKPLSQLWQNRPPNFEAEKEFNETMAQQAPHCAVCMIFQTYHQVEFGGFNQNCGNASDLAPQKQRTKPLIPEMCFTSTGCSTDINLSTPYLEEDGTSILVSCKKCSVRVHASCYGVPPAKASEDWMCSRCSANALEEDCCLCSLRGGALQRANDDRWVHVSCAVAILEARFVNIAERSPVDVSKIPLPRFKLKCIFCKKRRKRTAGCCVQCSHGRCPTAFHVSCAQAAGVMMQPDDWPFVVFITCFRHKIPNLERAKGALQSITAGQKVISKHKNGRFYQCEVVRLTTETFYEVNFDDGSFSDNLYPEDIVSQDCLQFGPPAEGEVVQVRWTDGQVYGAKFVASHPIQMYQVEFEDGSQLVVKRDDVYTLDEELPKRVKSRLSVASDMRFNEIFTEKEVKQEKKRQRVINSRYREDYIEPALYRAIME
HP1b chromo inh = inhibitors of HP1-beta chromodomain binding to methylated histone tails. P83916. AID 540317. 390,000 tested, 0.56% active. AlphaScreen HP1-beta / biotin-H3K9me3 peptide binding. Potency, µM (highest dose often 114 µM), usual class: inhibitors; further: nearly all actives have a fitted effect of over 70% in size
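AlphaScreen: HP1-beta (50 nM) preformed 30 min with biotin-H3(1-18)K9me3 peptide (50 nM) in PBS pH 7.4, 0.01% Tween-20. Compound added for 30 min at RT, then streptavidin donor/nickel chelate acceptor beads (10 ug/mL) for 30 min.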
GLS inh = glutaminase GLS (human) inhibition. Potency, µM (titrated, usually from 45.5 µM), most hits filed as inhibitors. 410,000 tested, 0.21% active. O94925. GLS enzymatic activity, qHTS titration
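hKGA in 45 mM KH2PO4 (pH 8.2), 0.02% Tween-20 with compound, then 1mM L-Glutamine (stock as added) plus glutamate oxidase/HRP/Amplex red coupling mix. Fluorescence read initially and after 30 min at RT; signal change reflects glutamate formation.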
A number is an active result; n = inactive; u = inconclusive; x = no result shown; ! = not active in a repeat; [ ] = dose if it differs, or a comment. The call rests on the fitted dose curve; in most records, active means well fitted curve in the direction sought with a large enough effect; inconclusive means small, poorly fitted or top-dose-only effect, or another doubt; inactive means no such curve, though single readings can be large; an effect the other way counts as inactive or inconclusive.

SMILES	G9a inh	BAZ2B inh	JMJD2A Tudor inh	HP1b chromo inh	GLS inh
Cc1ccc(C)c(N2CCN(C3(c4ccccc4)C(=O)c4ccccc4C3=O)CC2)c1	7.1µM	6.3µM	u	n	n
FC(F)(F)c1ccccc1-c1cc(NCc2cccnc2)ncn1	n[0.501 µM]	x	x	x	x
O=C(NCc1ccccc1)c1ccc(CN2CCC(Cc3ccccc3)CC2)cc1	n	n	n	n	n
Cc1ccc(C)c(NC(=S)NC(NC(=O)Cc2ccccc2)C(Cl)(Cl)Cl)c1 (stereo not given)	n[12.7 µM]	n	n	n	n
CCOC(=O)C1=C(C)NC(C)=C(C(=O)OCC)C1C(=O)OCC(=O)N1CCCCC1C (stereo not given)	n	n	n	n	n
Cc1occc1C(=O)N1CCCC(Nc2ccc(C(C)C)cc2)C1 (stereo not given)	40µM	u	u	n	n
O=C(NCCCc1ccncc1)C1CCC(=O)N(Cc2cccc(C(F)(F)F)c2)C1 (stereo not given)	n	n	n	n	n
O=C(NCc1cccnc1)c1cccn2c(=O)c3sccc3nc12	n	n	n	n	n
CCCCNC(=O)c1nn2c(C(F)(F)F)cc(-c3ccc(OC)cc3)nc2c1Br	n	n	35µM	n	n
CCCS(=O)(=O)c1nc(S(=O)(=O)c2ccc(C)cc2)c(NCc2ccc3c(c2)OCO3)s1	40µM	n	n	n	n
O=C(COC(=O)Cc1ccc(S(=O)(=O)N2CCCCC2)s1)Nc1ccc2c(c1)OCO2	22µM	x	n	n	n
O=C(c1ccc(Cl)c(S(=O)(=O)N2CCCC2)c1)N1CCN(c2ccccc2)CC1	n	n	12.6µM	u	u
COc1ccccc1CCC(=O)Nc1cc(S(=O)(=O)N2CCCCC2)ccc1N1CCN(C)CC1	n[0.501 µM]	u	u	n	n
CCOc1ccccc1CNC(=O)c1cc2occc2n1C	25.1µM	44.7µM	n	u	n
COc1ccc(NS(=O)(=O)c2cccc(C(=O)NCC(c3ccc(OC)cc3)N3CCCC3)c2)cc1 (stereo not given)	u	u	u	n	n
O=c1c2ccccc2nc(SCc2nc3ccccc3s2)n1Cc1ccco1	n	n	n	n	n
O=[N+]([O-])c1cc2oc3c(c2c(C=NCc2ccccc2)c1O)CCCC3	n	n	71µM	u	u
Cc1ccc(S(=O)(=O)Nc2cc(S(=O)(=O)c3ccc(C)cc3)c(O)c3cccnc23)cc1	x	x	n	x	x
Cc1cc(C)c2c(CN3CC(C)OC(C)C3)cc(=O)oc2c1C (stereo not given)	n	n	n	n	n
Cc1ccc(C(=O)N/C(=C\c2ccccc2)C(=O)NCc2ccncc2)cc1	n[0.0925 µM]	50µM	n	n	n
CC(=O)Nc1ccc(NC(=O)Cc2sc(-c3cccnc3)nc2-c2ccc(C)cc2)cc1	45µM	n	n	n	n
O=C(Cn1nnc(-c2ccc(Cl)cc2)n1)NCc1ccco1	u	50µM	n	n	n
COc1cccc(/C=C/C(=O)c2ccc3c(c2)OCO3)c1OC	n[12.7 µM]	n	n	n	n
O=C(Nc1nc(-c2ccc(Cl)cc2)cs1)c1cccnc1	40µM	n	n[11.4 µM]	u	n
CSC1=NC2C(N1)N(C)C(=O)N2C (stereo not given)	7.94µM	35.5µM	n	n	n
SMILES	G9a inh	BAZ2B inh	JMJD2A Tudor inh	HP1b chromo inh	GLS inh
O=C1COc2ccc(S(=O)(=O)Nc3cccc(Cl)c3)cc2N1	n	n	n	n	n
O=c1oc2ccccc2nc1/C=C(O)/C=C/c1ccc(F)cc1	45µM	50µM	u	n	n
COc1ccc(N2CCN(CCCNC(=O)CCC(=O)N3CCOc4ccc(Cl)cc43)CC2)cc1	x	31.6µM	u	n	n
CC(=O)c1cccc(NC(=O)Cn2nc(C(F)(F)F)c3c2CCC3)c1	n	n	n	n	n
CC(=O)Nc1ccc(NC(=O)COC(=O)C2(c3ccc(Cl)cc3)CCCC2)cc1	u	n	n	n	n
[N-]=[N+]=Nc1ccc(C(=O)CSC[C@H](NC(=O)CC[C@H](N)C(=O)O)C(=O)NCC(=O)O)cc1	32µM!	x	x	x	x
COc1ccc(N/N=C/c2c(C(=O)O)ccc3ccccc23)cc1	n[12.7 µM]	n	n	n	n
O=C(Cc1cccs1)NCc1ccc(Cl)cc1	n	n	n	n	n
CC(NC(=O)[C@H](Cc1c[nH]c2ccccc12)NC(=O)[C@@H]1Cc2ccccc2CN1)c1ccccc1 (stereo not given in full)	u	n	n	n	n
CCN(CC)c1ccc(C2Nc3ccccc3-c3cc(C)nn32)cc1 (stereo not given)	22µM	u	50µM	u	n
COc1ccc(OC)c(C(=O)NC(CC(N)=O)c2ccc(NCc3ccc(F)c(F)c3)c([N+](=O)[O-])c2)c1 (stereo not given)	89µM	45µM	u	n	n
O=C(NC(=S)Nc1ncccn1)c1ccc(F)cc1	8.9µM	u	n	n	n
COc1ccc(Cl)c2c1[nH]c1nc(SCc3ccccn3)nnc12	2µM	n	n	n	n
O=C(O)c1cccc(-n2c(/C=C/c3ccc([N+](=O)[O-])cc3)nc3ccccc3c2=O)c1	71µM	n	n	n	n
O=[N+]([O-])c1cc(/C=N/n2c(-c3cccnc3)n[nH]c2=S)ccc1Cl	1.26µM	u	39.8µM	n	n
C#CCOCCOCCOCCNc1nc(N2CCN(C(=O)Cn3cc(CCCN=C(N)N)nn3)CC2)nc(N2CCN(C(=O)[C@H]([C@@H](C)O)n3cc(CCCCN)nn3)CC2)n1	n[2.33 µM]	n	n	n	n
CN1C=CC=C/C1=C1\SC(=S)N(CC(=O)O)C1=O	20µM	50µM	n	n	n
c1ccc(NN=C2c3ccccc3-c3ccccc32)cc1	x	x	n	n	n
COC(=O)c1c(NC(=O)CCS(=O)(=O)c2ccccc2)sc2c1CCN(C)C2	u	n	n	n	n
COCCSc1nnc(NC(=O)C2CC(=O)N(C3CCCC3)C2)s1 (stereo not given)	n	n	n	n	n
O=C(NNc1cccc(Cl)c1)c1cccnc1Cl	10µM	n	n	n	n
CC(=O)N1CCOc2cc(S(=O)(=O)NCc3ccc(F)cc3)c(C)cc21	n	n	n	n	n
CC(=O)NNc1cc(N2CCOCC2)nc(N2CCOCC2)n1	45µM	n	n	n	n
O=C(Nc1ccc2oc(-c3ccncc3)nc2c1)c1ccc2c(c1)OCCO2	20µM	56µM	56µM	n	n
NNc1nc2sc3c(c2c(=O)[nH]1)CCc1ccccc1-3	u	n	u	n	n
O=C(Nc1nnc(Cc2ccc(Cl)cc2)s1)C1CCCO1 (stereo not given)	28.2µM	n	n	n	n
O=C(NCC1CCCO1)c1cc(NS(=O)(=O)c2cccs2)cc(NS(=O)(=O)c2cccs2)c1 (stereo not given)	n	n	n	n	n
O=C(c1ccc(-c2cccc(C(F)(F)F)c2)o1)N1CCN(c2ccccc2)CC1	3.5µM	n	n	n	n
CC1=CCC2COC(c3ccc[n+](Cc4ccccc4)c3)C1C2 (stereo not given)	u	n	n	n	n
